# Source: PubChem (several laboratories)
# Mdm2 MdmX PPI: inhibitors of human Mdm2-MdmX association, primary screen, cell-based, luminescence, split luciferase, SaOS-2, uHTS; SaOS-2 split-luciferase Mdm2/MdmX complementation; Protein Mdm4 (Homo sapiens) + E3 ubiquitin-protein ligase Mdm2 (Homo sapiens), …; inhibition, % at 8 µM; 330,000 tested, 3% active;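 active = inhibition of at least 50% at 8 µM in the primary screen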
# Target sequence (O15151 whole entry, looked up): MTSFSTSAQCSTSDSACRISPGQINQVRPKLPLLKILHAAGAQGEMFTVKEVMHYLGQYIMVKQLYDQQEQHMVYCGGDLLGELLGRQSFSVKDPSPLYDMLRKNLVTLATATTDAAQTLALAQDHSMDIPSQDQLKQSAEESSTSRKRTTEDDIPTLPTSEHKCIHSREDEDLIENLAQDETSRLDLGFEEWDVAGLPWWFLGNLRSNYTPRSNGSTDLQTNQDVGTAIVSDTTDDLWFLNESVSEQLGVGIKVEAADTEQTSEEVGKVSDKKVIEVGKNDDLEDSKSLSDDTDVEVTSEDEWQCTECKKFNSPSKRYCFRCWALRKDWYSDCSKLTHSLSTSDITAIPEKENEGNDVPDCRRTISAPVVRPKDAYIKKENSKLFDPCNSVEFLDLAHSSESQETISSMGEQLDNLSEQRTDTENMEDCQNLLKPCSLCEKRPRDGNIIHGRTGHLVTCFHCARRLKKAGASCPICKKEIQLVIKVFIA
# Target sequence (Q00987 whole entry, looked up): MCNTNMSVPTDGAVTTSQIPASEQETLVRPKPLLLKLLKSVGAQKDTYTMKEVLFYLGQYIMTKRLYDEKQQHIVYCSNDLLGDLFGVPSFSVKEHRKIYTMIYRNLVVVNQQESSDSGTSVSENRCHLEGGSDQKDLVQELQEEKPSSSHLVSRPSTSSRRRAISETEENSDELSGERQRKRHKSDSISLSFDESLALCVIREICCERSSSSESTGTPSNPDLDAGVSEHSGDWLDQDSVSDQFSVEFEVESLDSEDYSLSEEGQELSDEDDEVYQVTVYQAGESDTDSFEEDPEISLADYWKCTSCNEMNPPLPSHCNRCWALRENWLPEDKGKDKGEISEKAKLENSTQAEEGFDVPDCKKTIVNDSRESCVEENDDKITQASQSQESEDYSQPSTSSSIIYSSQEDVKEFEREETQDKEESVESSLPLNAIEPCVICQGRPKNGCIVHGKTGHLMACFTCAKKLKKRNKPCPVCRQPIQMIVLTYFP
# CSC inhib: cancer stem cell viability inhibitors, primary screen, luminescence. cancer stem cell-like cells viability. inhibition, % at 7.5 µM. 300,000 tested, 1.1% active. AID 2717, 2010; in the data active = inhibition above about 75%; tested in HMLE shEcad cells
# Calb FLC: C. albicans growth inhibition with fluconazole, primary screen, CaCi-2 strain, Alamar Blue fluorescence; C. albicans CaCi-2 (fluconazole-resistant clinical isolate) + fluconazole, 48 h; AID 1979, 2009; growth inhibition, % (no concentration beside the values); 300,000 tested, 0.57% active;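 active = growth inhibition above about 58% in most replicates, limit read from the data, passing the limit was not always enough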;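 note: all wells also contain fluconazole at 8 µg/ml as a sub-toxic cotreatment; 0% = median of DMSO wells and 100% = median of geldanamycin control wells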
# MPTP block: mitochondrial permeability transition pore inhibitors, primary screen, biochemical, isolated mouse mitochondria, absorbance; Ca2+ swelling absorbance, 30 min; 360,000 tested, 1.4% active; inhibition, % at 10 µM; AID 602449, 2012;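 active = inhibition of 50% or more, scaled per plate between neutral and stimulator controls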;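 note: 0% = DMSO wells given calcium and 100% = 1 mM EGTA wells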
# Beta apoptosis: inhibitors of cytokine-induced beta cell apoptosis, primary screen, luminescence; INS-1E cytokine-induced death, ATP luminescence, 48 h; percent of positive-control rescue, neutral wells zero; protection from apoptosis, % (concentration not given with the values); AID 435005, 2010; 300,000 tested, 0.8% active;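 active = Every replicate reaches about 75%, or at least half do and their mean reaches it too, limit read from the data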;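 note: 0% = cytokine-treated negative control wells and 100% = positive control rescue; higher means more ATP so stronger rescue from cytokine killing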
# Mdm2 MdmX conf: Mdm2-MdmX complex disruptors, retested hits, confirmation, luminescence, single concentration; shares compounds with Mdm2 MdmX PPI; Mdm2-MdmX binding, luminescent assay; inhibition, % at 8 µM; 10,000 tested, 55% active; in the data active = inhibition above about 40%
# Full FLuc ctr: full-length luciferase signal inhibition, confirmation, counter-screen for Mdm2/MdmX interaction inhibitor project, cell-based, single concentration, SaOS-2. SaOS-2 full-length luciferase counterscreen, luminescence. 6,200 tested, 77% active. shares compounds with Mdm2 MdmX PPI. inhibition, % at 8 µM;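 active = mean inhibition at 8 µM reaching about 37%, which flags the compound as non-specific, limit read from the data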;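 note: p53-null SaOS-2 cells with luciferase driven by a doxycycline-inducible promoter; compound on cells about two nights before reading with doxycycline added after day one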
# * hit, by the source's call; ? = inconclusive; / = no result shown. An excerpt weighted towards active compounds, which were near 4.8% of everything screened.
SMILES,Mdm2 MdmX PPI,CSC inhib,Calb FLC,MPTP block,Beta apoptosis,Mdm2 MdmX conf,Full FLuc ctr
N#Cc1nc(COc2ccc(-c3ccccc3)cc2)oc1NCCCN1CCOCC1,33,/,28,1,6,/,/
COc1ccc(O)c(/C=N/NC(=O)c2ccc(CSc3nc(C)cc(C)n3)cc2)c1,77*,110*,119*,9,?,74*,31
CCCN(C(=O)Cn1ncc2c(=O)oc3ccccc3c21)c1cccc(C)c1,6,16,10,2,-1,/,/
Cc1cc(C)nc(SCc2ccc(C(=O)N/N=C/c3cccc(O)c3O)cc2)n1,75*,110*,-1,4,95*,68*,35
Cc1cccc(C)c1NC(=O)C1(C)CN(S(C)(=O)=O)CC(=O)N1CCCN1CCOCC1 (stereo not drawn),/,/,/,0,/,/,/
Fc1ccc(-c2ccc3c(c2)C2CC3CCN2Cc2ccc3c(c2)OCO3)cc1 (stereo not drawn),/,/,/,0,/,/,/
CC(=O)c1cccc(NC(=O)CSc2ccc(-c3ccccn3)nn2)c1,37,3,2,1,3,/,/
O=C(NCCN1C(=O)S/C(=C\c2ccc(Cl)c([N+](=O)[O-])c2)C1=O)C1=COCCO1,96*,52,/,11,-2,58*,57*
CN1CCN(NC(=O)c2cc(-c3cccc(Cl)c3)nc3ccccc23)CC1,18,-5,-1,2,2,/,/
COc1ccc(S(=O)(=O)Nc2c(C(=O)O)[nH]c3ccc(OC)cc23)cc1,-24,-10,/,-1,-3,/,/
O=C(O)CC(C(=O)O)C(=Cc1ccccc1)c1ccccc1 (stereo not drawn),/,/,/,-1,/,/,/
CCOC(=O)CC1(CC)Oc2ccccc2N1S(=O)(=O)c1ccc(C)cc1 (stereo not drawn),/,/,/,1,/,/,/
N/C(=N\OC(=O)c1ccc([N+](=O)[O-])cc1Cl)c1ccccn1,54*,6,23,2,12,37,/
O=C(Nc1nc2ccc(Cl)cc2s1)c1ccc(N2CCCCC2)c([N+](=O)[O-])c1,61*,15,22,14,19,42*,54*
CCOc1ccc(-c2nc(N)ncc2-c2ccccc2)c(O)c1,50*,-4,?,1,-1,25,/
COC(=O)c1c(N)n(CCCN2CCOCC2)c2nc3ccccc3nc12,-12,-3,0,0,-10,/,/
CCCNC(=O)C1(C)CCN(Cc2ccc(OCc3ccccc3)cc2)C1 (stereo not drawn),/,/,/,0,/,/,/
Cc1ccc(N2CCN(C(C(=O)Nc3c(C)cccc3C)c3ccccc3OC(F)(F)F)CC2)cc1 (stereo not drawn),/,/,/,1,/,/,/
CC1CC(N(C(=O)c2ccc(Cl)cc2)c2ccccc2)c2ccccc2N1C(=O)c1ccco1 (stereo not drawn),50*,22,4,1,16,31,/
Cc1cc(C(=O)CSc2nnc3ccccn23)c(C)n1-c1ccccc1,82*,-8,5,16,1,86*,30
Cc1ccc(-c2nc(C(=O)NCC3CCCO3)cc3c2[nH]c2ccccc23)cc1 (stereo not drawn),73*,46,0,0,49,44*,66*
COc1cc(-c2noc(C)c2-c2ccc3[nH]ccc3c2)cc(OC)c1OC,82*,7,9,2,17,77*,54*
O=C(O)c1[nH]c2ccc(Cl)cc2c1CC(=O)N1CCN(C(=O)c2ccco2)CC1,0,5,-1,-2,4,/,/
Cc1cc2occ(CC(=O)Nc3nnc(C4CC4)s3)c2cc1C,-4,/,/,2,-11,/,/
Cc1nn(Cc2ccccc2Cl)c(C)c1C(=O)Nc1nnc(C2CC2)s1,79*,53,-4,-1,/,7,/
SMILES,Mdm2 MdmX PPI,CSC inhib,Calb FLC,MPTP block,Beta apoptosis,Mdm2 MdmX conf,Full FLuc ctr
COCCCNC(=O)/C=C1\Sc2ccccc2N(Cc2ccccc2F)C1=O,88*,25,5,1,-16,53*,38*
CCCCn1c(N)c(N(CC(C)C)C(=O)c2ccco2)c(=O)[nH]c1=O,-10,-7,-7,0,-2,/,/
CCOC(=O)c1ccc(NC(=O)c2c(N)n(C)c(=O)n(C)c2=O)cc1,85*,-24,-2,-1,3,9,/
Cc1ccc(C(=O)NCCN2C3=NC[C@H](C(C)C)N3C[C@H]2Cc2ccc(O)cc2)cc1Br,41,14,-25,1,7,/,/
Cc1cc(NC(=O)C2CCCCC2)n(-c2nc3ccccc3[nH]2)n1,57*,30,-3,0,24,43*,68*
C=CCN(CC=C)Cc1cc(=O)oc2ccccc12,/,/,/,0,/,/,/
Cc1ccccc1-c1nc2c(s1)CCc1onc(-c3ccc(Cl)cc3)c1-2,-30,28,5,-1,-1,/,/
COc1ccc(OC)c(-c2nc(C(=O)NC3CCN(Cc4ccccc4)CC3)cc3c2[nH]c2ccccc23)c1,50*,-1,-2,1,/,20,/
CCCCn1c2c(c(=N)c3c1CCC3)CCC2,43,-9,/,-10,48,/,/
COc1ccc(-c2nn(-c3ccccc3)cc2/C=C2/SC(=S)N(CCC(=O)O)C2=O)cc1,25,28,2,4,-4,/,/
COc1ccc(Cn2cnc3c4cc(F)ccc4n(C)c3c2=O)cc1,65*,1,20,44,-7,9,/
O=S(Cc1ccc(Br)cc1)Cc1nnc(SCc2ccc(Cl)cc2)n1-c1ccccc1 (stereo not drawn),50*,7,52,-2,40,40,70*
COc1cccc(-c2nc(-c3ccccc3)nc(N3CCN(C)CC3)c2C#N)c1,66*,-11,-4,1,13,54*,77*
CCOc1ccc(NC(=O)c2ccncc2)cc1,-5,4,15,-2,/,/,/
